Source: PubChem BioAssay (National Center for Advancing Translational Sciences (NCATS))
G9a block: blocks human histone lysine methyltransferase G9a; G9a H3K9 monomethylation, AlphaScreen, 2 h; Potency, µM (doses to about 102 µM), without a hit: top-dose activity, negative = inhibition, hits mostly inhibitors; AID 504332; Q96KQ7; 350,000 compounds, 8.8% hits; note: % is set by controls: 0 for no effect and ±100 for the full control effect; nearly all actives have a fitted effect of over 75% in size
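Quantitative HTS format: methyltransferase activity on a biotin-tagged H3K9 peptide is measured by AlphaScreen, using a rabbit anti-monomethyl-H3K9 antibody with streptavidin donor and anti-IgG acceptor beads. Final levels are 20 nM enzyme, 500 nM peptide, 20 uM SAM; 2 h RT.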
BAZ2B inh: BAZ2B (human) inhibition. AlphaScreen BAZ2B-H3K14Ac peptide displacement. Potency, µM (highest dose often 114 µM), for inactives: at the highest dose activity change, negative = inhibition, most hits filed as inhibitors. 360,000 compounds, 4.4% hits; note: % is set by controls: 0 for no effect and ±100 for the full control effect; nearly all actives have a fitted effect of over 60% in size
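AlphaScreen displacement of biotin-H3(5-23)K14Ac peptide (50 nM final) from BAZ2B (50 nM final) in PBS pH 7.4, 0.01% Tween-20; complex preformed 30 min RT, then compounds (top 110 uM) 30 min RT, beads 20 min dark.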
HP1b binding inh: blocks HP1-beta chromodomain binding to methylated histone tails; P83916; AlphaScreen HP1-beta / biotin-H3K9me3 peptide binding; Potency, µM (top dose mostly 114 µM), for inactives: at the highest dose activity change, negative = inhibition, usual class: inhibitors; 390,000 compounds, 0.56% hits; note: nearly all actives have a fitted effect of over 70% in size
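HP1-beta protein (50 nM final) preincubated 30 min at room temperature with biotinylated H3(1-18)K9me3 peptide (50 nM) in PBS pH 7.4, 0.01% Tween-20, then compound added for 30 min. AlphaScreen streptavidin donor/nickel chelate acceptor beads (10 ug/mL final), 30 min dark, luminescence read.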
JMJD2A Tudor inh: inhibitors of human JMJD2A Tudor domain; O75164; AlphaScreen JMJD2A-Tudor / H3K4me3 peptide binding; Potency, µM (series often up to 114 µM), without a hit: at the top dose activity change, negative = inhibition, usual class: inhibitors; 390,000 compounds, 4.4% hits; AID 504339; note: % is set by controls: 0 for no effect and ±100 for the full control effect; nearly all actives have a fitted effect of over 50% in size
L3MBTL1 block: blocks human L3MBTL1 | AlphaScreen L3MBTL1–H3K9me1 peptide binding | 230,000 compounds, 0.66% hits | Potency, µM (doses to about 57.1 µM), for the others: top-dose activity, negative = inhibition, hits mostly inhibitors; note: % is set by controls: 0 for no effect and ±100 for the full control effect; nearly all actives have a fitted effect of over 60% in size
Target sequence (Q9Y468 whole entry, looked up): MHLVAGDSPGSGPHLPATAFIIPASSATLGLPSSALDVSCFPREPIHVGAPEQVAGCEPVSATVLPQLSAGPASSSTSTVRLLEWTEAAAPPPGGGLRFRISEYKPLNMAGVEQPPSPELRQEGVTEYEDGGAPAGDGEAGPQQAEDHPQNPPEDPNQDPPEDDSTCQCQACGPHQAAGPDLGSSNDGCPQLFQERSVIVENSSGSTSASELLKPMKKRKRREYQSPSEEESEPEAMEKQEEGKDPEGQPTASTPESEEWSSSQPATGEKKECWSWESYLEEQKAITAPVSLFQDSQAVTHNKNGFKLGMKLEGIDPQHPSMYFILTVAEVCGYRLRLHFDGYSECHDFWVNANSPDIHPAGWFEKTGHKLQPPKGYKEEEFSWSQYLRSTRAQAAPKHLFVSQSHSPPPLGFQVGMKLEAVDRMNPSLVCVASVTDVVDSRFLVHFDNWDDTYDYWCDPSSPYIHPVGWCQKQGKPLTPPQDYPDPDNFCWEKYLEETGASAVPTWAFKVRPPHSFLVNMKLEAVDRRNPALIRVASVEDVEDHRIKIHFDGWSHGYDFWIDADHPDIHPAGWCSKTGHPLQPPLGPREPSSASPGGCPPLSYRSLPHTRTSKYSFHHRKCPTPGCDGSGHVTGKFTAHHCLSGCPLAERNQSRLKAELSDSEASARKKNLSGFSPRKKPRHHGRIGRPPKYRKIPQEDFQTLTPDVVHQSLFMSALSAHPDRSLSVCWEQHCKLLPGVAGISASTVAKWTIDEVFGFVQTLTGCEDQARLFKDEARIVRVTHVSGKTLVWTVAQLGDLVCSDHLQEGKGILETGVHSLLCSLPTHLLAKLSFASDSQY
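AlphaScreen proximity signal between nickel-chelate acceptor and streptavidin donor beads (final 10 ug/mL) reports binding of 50 nM L3MBTL1 to 75 nM biotin-H3 K9me1 peptide; complex incubated with compounds 30 min at room temperature; cefsulodin titration as control.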
An asterisk follows results filed as active; ? = inconclusive; nt = not tested or not shown; [ ] = remark or other dose. Hits are enriched below; roughly 11% of the tested compounds scored in any of these assays. Calls come from the whole dose curve; as a rule, active = well fitted inhibition curve with a large enough effect; inconclusive = small, poorly fitted or top-dose-only effect; inactive = no such curve, though single readings can be large or run the other way. Potency is the fitted concentration of half-maximal effect.

SMILES	G9a block	BAZ2B inh	HP1b binding inh	JMJD2A Tudor inh	L3MBTL1 block
Cc1nc2ccc(NC(=S)N3CCN(c4ccccn4)CC3)cc2nc1C	-20%[59 µM]	4%	17%	-19%[57.1 µM]	8%
COc1cccc(OCC(O)CN2CCC(CN3C(=O)c4cccc5cccc(c45)C3=O)CC2)c1 (stereo not given)	?	?	-7%	?	nt
Cc1ccccc1Nc1c(-c2ccco2)nc2c(C)cccn12	14µM*	25µM*	?	?	nt
O=C(NCc1ccccc1Cl)c1ccc2c(c1)N(Cc1ccccc1)C(=O)CS2	3%[59 µM]	-1%	21%	-19%	nt
CCCOc1ccc(N2C(=O)CC(NCC#N)C2=O)cc1 (stereo not given)	60%	1%	18%	-3%	1%
COCCn1c(C)cc(/C=C2/NC(=O)N(Cc3ccc(C)cc3)C2=O)c1C	16µM*	-28%	-12%	-33%	-29%
COc1ccc(N2CCN(C(=O)c3ccc(COc4ccc([N+](=O)[O-])cc4)o3)CC2)cc1	22µM*	?	?	?	nt
COc1ccccc1CNC(=O)Cn1c(-c2ccc(F)cc2)cc(C(C)=O)c1C	3%[59 µM]	1%	13%	-11%	nt
Cc1cc2c(s1)c1cnn(Cc3ccc(Cl)c(Cl)c3)c(=O)c1n2C	nt	nt	nt	-30%	nt
N#Cc1ccc(CN2CCN(C(=O)c3ccc(S(=O)(=O)N4CCCCCC4)cc3)CC2)cc1	3%[12.7 µM]	13%	35%	-15%	1%
Cc1c(CC(=O)NCc2ccc(F)cc2)c(=O)oc2cc(O)c(Cl)cc12	3%[59 µM]	4%	59%	6%	nt
Cc1coc2cc3oc(=O)c4c(c3cc12)CCC4	-9%[12.7 µM]	8%	nt	nt	nt
CCNC(=S)NNc1nncc2ccccc12	?	-24%	3%	?	-14%
NS(=O)(=O)c1ccc(CCNC(=O)CCS(=O)(=O)c2ccc(Br)cc2)cc1	28µM*	32µM*	18µM*	32µM*	nt
CC(C)=CCC12Oc3cc(O)ccc3C1(O)Oc1cc(O)c([C@H]3C=C(C)CC(c4ccc(O)cc4O)[C@H]3C(=O)c3ccc(O)cc3O)c(O)c1C2=O (stereo not given in full)	nt	nt	-11%	40µM*	nt
COc1ccc(CCNCc2ccccc2N2CCCC2)cc1	?	56µM*	-5%	20µM*	nt
CC(=O)c1ccc(OCCCN2CCCCC2)cc1	3.5µM*	50µM*	?	2.2µM*	nt
CNC(=S)N1C2CCCC1CC(NC(=O)c1ccc(F)cc1)C2 (stereo not given)	-23%	-9%	16%	-13%	8%
CC(=O)N(Cc1ccc(F)cc1)c1cccc(C)c1C	39%	-13%	47%	-1%	-2%
O=C(Nc1ccccc1NC(=O)c1ccccc1Cl)c1ccccc1Cl	nt	-4%	43%	5%	-2%
O=C(c1ccccc1)N1CCN(CCc2ccncc2)CC1	-21%[59 µM]	-2%	43%	-8%	nt
Cc1ccc(-n2c(C)c(C)c3c(N)ncnc32)cc1	?	-35%	-6%	-34%	nt
COCCN1C(=O)C(=O)/C(=C(/O)c2ccc(S(=O)(=O)N3CCOCC3)cc2)C1c1cccc([N+](=O)[O-])c1 (stereo not given)	?	-37%[57.1 µM]	52%	?	nt
O=C(OCC(=O)c1ccc(Cl)cc1Cl)c1ccccn1	nt	nt	28%	40µM*	?
Cc1ccc(/C=N/c2sc3c(c2C#N)CCCCC3)o1	14µM*	28µM*	?	56µM*	-5%
SMILES	G9a block	BAZ2B inh	HP1b binding inh	JMJD2A Tudor inh	L3MBTL1 block
O=C(NC(=S)Nc1ccc(Cl)c(C(=O)O)c1)c1cccc(COc2ccccc2)c1	4%	1%	-18%	?	nt
O=C(O)c1ccc(N/N=C/c2ccc(-c3ccc(Br)cc3)o2)cc1	-3%[59 µM]	?	10%[57 µM]	?	nt
COc1ccccc1N1CCN(/N=C/c2cc([N+](=O)[O-])ccc2Cl)CC1	?	7.9µM*	-20%	?	-29%
CCN(CC)S(=O)(=O)c1ccc(/C=C/C(=O)OCC(=O)NCc2ccco2)cc1	nt	nt	?	32µM*	?
COCCNC(=O)NC1(C(F)(F)F)Oc2ccc(Cl)cc2O1 (stereo not given)	40µM*	7%	-23%	-10%[57.1 µM]	0%
Cc1ccc(CNc2ncnc3ccc(-c4ccc5c(c4)OCO5)cc23)s1	nt	nt	nt	-26%	nt
Cc1ccc(-c2noc(-c3ccc(NC4CCCC4)c([N+](=O)[O-])c3)n2)cc1	1%[59 µM]	?	50%	-27%	nt
CCn1c(-c2ccco2)nc2ccccc21	6.3µM*	18%	58%	-23%	-3%
CC1CCN(C2=C(NS(=O)(=O)c3ccc(Cl)cc3)C(=O)c3ccccc3C2=O)CC1	5.6µM*	4.5µM*	?	45µM*	16µM*
CCOC(=O)[C@H]1[C@H]2COc3ccc(Br)cc3[C@@H]2N2C(=O)CN(Cc3ccco3)C(=O)[C@@]12C	7%[0.501 µM]	50µM*	9%	?	-4%
CCc1cc(-c2n[nH]c(=S)n2N)n(C)n1	10µM*	79µM*	?	8.9µM*	6%
CCN(CC)c1ccc(/C=N/Nc2ccc(C)cc2)c(O)c1	1.8µM*	45µM*	21%	-1%	?
CCCN1CCN(c2ncnc3sc(C(=O)Nc4ccc(N(CC)CC)cc4C)c(C)c23)CC1	14µM*	28µM*	?	50µM*	nt
O=C(NCCNC(=O)c1ccco1)c1ccc(F)cc1	-2%	-10%	0%	-3%	8%
COc1ccc2sc(N(CCCN(C)C)C(=O)c3ccc(S(=O)(=O)N4CCc5ccccc5C4)cc3)nc2c1	32µM*	-39%	-25%	56µM*	-13%
CC(C)c1ccc(CN2C(=O)NC3(CCCCCC3)C2=O)cc1	-7%	2%	-1%	-31%[57.1 µM]	nt
CCn1c(NC(C)=O)nc2ccccc21	10µM*	-20%	9%	40µM*	0%
CCCOc1ccc(C(=O)NC(=S)N2CCN(c3cc4c(cc3F)c(=O)c(C(=O)O)cn4CC)CC2)cc1	-10%	-15%	8%	-27%	nt
